# Where “and” joins values, the source holds several entries; their conditions need not be identical. Equal values may be shown once. Records with an inconclusive call do not appear. Unmarked numbers belong to inactive results. Calls of active or inactive are those of the source. Unless noted, calls follow the shape of the dose curve; as a rule, active = well fitted curve in either direction with a large enough effect (not every such curve was filed as active); inconclusive = small, poorly fitted or top-dose-only effect, or another doubt; inactive = flat fitted curve, though single readings scatter.
# Tests used:
# [1] = AP1 Signaling Pathway (AID 357); details: ME-180 (cervical carcinoma) AP-1-bla reporter, EGF-induced, beta-lactamase ratio, 5 h; also: % is scaled to controls: 0 for no effect and ±100 for the full control effect
# Summary of the method: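 AP-1-bla ME-180 cells with beta-lactamase reporter under AP-1 response element, stimulated with EC50 EGF; compounds titrated, 5 hours at 37 degrees Celsius. CCF4 read at 460/530 nm ratio; positive and negative modulators judged by AC50.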
# [2] = NFAT Signaling Pathway (AID 444); details: Jurkat NFAT-bla M1, carbachol, beta-lactamase ratio, 5 h;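 also: carbachol stimulus at about its EC50 of 1 µM final; % is scaled to controls: 0 for no effect and ±100 for the full control effect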
# Summary of the method: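 Jurkat cells carrying an NFAT-driven β-lactamase reporter and co-transfected muscarinic M1 receptor were treated with compound plus carbachol (1 uM final, an EC50 level) for 5 h at 37 °C. CCF4 loading followed for 1 h at RT; 460/530 nm ratio gave %activity.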
# [3] = target: Cytochrome P450 1A2 (Homo sapiens) (UniProt P05177); assay: p450-cyp1a2 (AID 410; calls by dose curve; also: potency is read from the fitted curve at half-maximal effect;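 as to activity change, negative = inhibition: -100% = full effect of reference inhibitor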); details: recombinant CYP1A2, luciferin-ME demethylation, luminescence; series mostly up to 57 µM
# Summary of the method: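 20nM CYP1A2 with 100uM Luciferin-ME (at Km) in 100mM KPO4; compound preincubated 10 min, NADPH regeneration added, 60 min at room temperature. Luciferin quantified by luminescence after detection reagent; normalized to 57 uM furafylline.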
# [4] = Cell Viability - BJ (AID 421; calls by dose curve;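 also: potency is read from the fitted curve at half-maximal effect; cells exposed to compound for 40 hours at 37 °C before readout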); details: BJ fibroblast viability, qHTS
# Summary of the method: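 Cytotoxicity in human BJ foreskin fibroblasts is scored as loss of cellular ATP after a 40-hour exposure, measured by luciferase luminescence. Controls are DMSO and 100 uM tamoxifen.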
# [5] = Cell Viability - Jurkat (AID 426;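 active = dose-dependent loss of cell ATP signal giving a full or clear fitted curve, ranked by lower potency value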;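 also: potency is read from the fitted curve at half-maximal effect; cells exposed to compound for 40 hours at 37 °C before ATP read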); details: qHTS
# Summary of the method: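 Jurkat (Clone E6-1) cells, 5000/well in complete medium, exposed to compounds for 40 hr at 37C; intracellular ATP measured by CellTiter-Glo luminescence after 20 min at room temperature. AC50 from Hill fits.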
# [6] = Cell Viability - Hek293 (AID 427;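 active = compounds whose dose-response curve shows a full or clear partial loss of cell viability, called from curve shape rather than a numeric limit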;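 also: potency is read from the fitted curve at half-maximal effect; cells exposed to compound for 40 hours at 37 °C before reading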); details: qHTS
# Summary of the method: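 qHTS, human embryonic kidney (adenovirus-transformed) cells; 40 hr cpd, 37 °C; CellTiter-Glo ATP luminescence. Norm: DMSO = 0, 100 uM tamoxifen = 100% inhibition. Hill-fit AC50.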
# [7] = Cell Viability - HepG2 (AID 433; calls by dose curve;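 also: potency is read from the fitted curve at half-maximal effect; potency for ATP loss meaning cytotoxicity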); details: qHTS
# Summary of the method: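 HepG2 cells, 1500 per well, treated 40 hr at 37 °C in complete medium; viability from intracellular ATP by CellTiter-Glo luminescence. Normalized to DMSO and 100 uM tamoxifen; AC50 from Hill fit of qHTS concentration-response.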
# [8] = Cell Viability - MRC5 (AID 434; calls by dose curve;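 also: potency is read from the fitted curve at half-maximal effect; potency reflects cytotoxicity seen as loss of intracellular ATP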); details: MRC5 lung fibroblast viability, qHTS
# Summary of the method: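 MRC5 normal human lung fibroblasts (1500/well) were treated with compounds for 40 hr at 37 °C in complete medium, and viable cells were measured as intracellular ATP by CellTiter-Glo luminescence. AC50 came from Hill fits, normalized to DMSO and 100 uM tamoxifen.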
# [9] = Cell Viability - SK-N-SH (AID 435; calls by dose curve;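 also: potency is read from the fitted curve at half-maximal effect; compound exposure lasted 40 h at 37 °C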); details: SK-N-SH neuroblastoma cell viability qHTS
# Summary of the method: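 SK-N-SH neuroblastoma cells (1500/well) treated 40 h at 37 °C in complete medium; viability read as cellular ATP by CellTiter-Glo luminescence. Normalized to DMSO and 100 uM tamoxifen; AC50 from Hill fits of qHTS concentration-response.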
# Cytochrome P450 1A2 (Homo sapiens), sequence (P05177 whole entry, looked up): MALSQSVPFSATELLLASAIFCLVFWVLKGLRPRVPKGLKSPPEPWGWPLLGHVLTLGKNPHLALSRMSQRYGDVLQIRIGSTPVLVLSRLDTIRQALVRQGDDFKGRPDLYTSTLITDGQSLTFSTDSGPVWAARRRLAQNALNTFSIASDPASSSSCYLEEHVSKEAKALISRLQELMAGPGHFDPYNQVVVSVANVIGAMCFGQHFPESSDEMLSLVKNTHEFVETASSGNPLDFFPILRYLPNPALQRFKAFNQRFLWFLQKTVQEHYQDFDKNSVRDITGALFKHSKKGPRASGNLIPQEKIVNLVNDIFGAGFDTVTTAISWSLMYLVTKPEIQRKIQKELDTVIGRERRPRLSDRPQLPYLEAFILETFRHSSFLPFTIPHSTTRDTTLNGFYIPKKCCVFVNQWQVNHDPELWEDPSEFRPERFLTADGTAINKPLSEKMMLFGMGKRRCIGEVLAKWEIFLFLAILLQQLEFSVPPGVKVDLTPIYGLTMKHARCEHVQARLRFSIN
structure (smiles),measurement,setting,value
C[C@]12C=CC(=O)C=C1CC[C@H]1[C@@H]3C[C@@H](O)[C@](O)(C(=O)CO)[C@@]3(C)C[C@H](O)[C@@]12F,"activity change, negative = inhibition",[1]; at 17.2 µM (top of the series),-5.22%
same,"activity change, negative = inhibition",[2]; at 17.2 µM (top of the series),16.1%
C[N+](C)(C)CCOC(=O)CCC(=O)OCC[N+](C)(C)C,"activity change, negative = inhibition",[1]; at 38 µM (top of the series),-1.57%
same,Potency,[3],inactive
same,"activity change, negative = inhibition",[2]; at 38 µM (top of the series),1.62%
COCCc1ccc(OCC(O)CNC(C)C)cc1 (stereo not given),"activity change, negative = inhibition",[1]; at 17.2 µM (top of the series),3.62%
same,"activity change, negative = inhibition",[2]; at 17.2 µM (top of the series),-25.7%
CO[C@@]1(NC(=O)CSCC#N)C(=O)N2C(C(=O)O)=C(CSc3nnnn3C)CS[C@@H]21,"activity change, negative = inhibition",[1]; at 17.2 µM (top of the series),6.1%
same,"activity change, negative = inhibition",[2]; at 17.2 µM (top of the series),-23.9%
COC(=O)[C@@H](N)Cc1ccc(O)c(O)c1,"activity change, negative = inhibition",[1]; at 38 µM (top of the series),2.14%
same,"activity change, negative = inhibition",[2]; at 38 µM (top of the series),5.8%
Cc1nnc(SCC2=C(C(=O)O)N3C(=O)[C@@H](NC(=O)Cn4cnnn4)[C@H]3SC2)s1,"activity change, negative = inhibition",[1]; at 17.2 µM (top of the series),6.59%
same,"activity change, negative = inhibition",[2]; at 17.2 µM (top of the series),-25%
Fc1ccc(C(c2ccc(F)cc2)N2CCN(C/C=C/c3ccccc3)CC2)cc1,"activity change, negative = inhibition",[1]; at 17.2 µM (top of the series),-10.9%
same,"activity change, negative = inhibition",[2]; at 17.2 µM (top of the series),-88.5% (active)
COc1ccc2c(c1OC)C(=O)O[C@@H]2[C@H]1c2c(cc3c(c2OC)OCO3)CCN1C,"activity change, negative = inhibition",[1]; at 17.2 µM (top of the series),-3.96%
same,"activity change, negative = inhibition",[2]; at 17.2 µM (top of the series),-10.3%
C[C@]12CCC(=O)C=C1CC[C@@H]1[C@@H]2C(=O)C[C@@]2(C)[C@H]1CC[C@]2(O)C(=O)CO,"activity change, negative = inhibition",[1]; at 17.2 µM (top of the series),7.64%
same,"activity change, negative = inhibition",[2]; at 17.2 µM (top of the series),-6.84%
CN=C(NC#N)NCCSCc1nc[nH]c1C,"activity change, negative = inhibition",[1]; at 38 µM (top of the series),-4.97%
same,Potency,[3],inactive
same,Potency,[4],> 92 µM
same,Potency,[5],> 92 µM
same,Potency,[6],> 92 µM
same,Potency,[7],> 92 µM
same,Potency,[8],> 92 µM
same,Potency,[9],> 92 µM
same,"activity change, negative = inhibition",[2]; at 38 µM (top of the series),6.95%
NCCCNCCSP(=O)(O)O,"activity change, negative = inhibition",[1]; at 38 µM (top of the series),11.2%
same,Potency,[3],inactive
same,"activity change, negative = inhibition",[2]; at 38 µM (top of the series),-0.295%
CCCCNc1c(C(=O)OCC)c(C)nc2c1cnn2CC,"activity change, negative = inhibition",[1]; at 38 µM (top of the series),-13.4%
same,Potency,[3],631 nM (active) and 63.1 nM (active)
same,"activity change, negative = inhibition",[2]; at 17.2 µM (top of the series),-22.8%
same,"activity change, negative = inhibition",[2]; at 38 µM (top of the series),-0.356%
CN(C)[C@@H]1C(=O)C(C(N)=O)=C(O)[C@@]2(O)C(=O)C3=C(O)c4c(O)ccc(Cl)c4[C@@H](O)[C@H]3C[C@@H]12,"activity change, negative = inhibition",[1]; at 17.2 µM (top of the series),-3.11%
same,"activity change, negative = inhibition",[2]; at 17.2 µM (top of the series),0.847%
CC(=O)OCC1=C(C(=O)O)N2C(=O)[C@@H](NC(=O)Cc3cccs3)[C@H]2SC1,"activity change, negative = inhibition",[1]; at 17.2 µM (top of the series),-3.26%
same,"activity change, negative = inhibition",[2]; at 17.2 µM (top of the series),0.294%
OC(CCN1CCCCC1)(c1ccccc1)C1CCCCC1 (stereo not given),"activity change, negative = inhibition",[1]; at 17.2 µM (top of the series),5.32%
same,"activity change, negative = inhibition",[2]; at 17.2 µM (top of the series),-77.3% (active)
C[N+](C)(C)CCOC(N)=O,"activity change, negative = inhibition",[1]; at 38 µM (top of the series),21.2%
same,Potency,[3],inactive
Cc1nc2c([nH]1)c(=O)n(C)c(=O)n2Cc1ccco1,"activity change, negative = inhibition",[1]; at 38 µM (top of the series),-6.02%
same,"activity change, negative = inhibition",[2]; at 38 µM (top of the series),-9.82%

# — PubChem BioAssay (NCATS)
